# High-throughput results (PubChem)
# Cruzain inh noDet – blocks cruzain activity in detergent-free assay. P25779. purified cruzain, Z-FR-AMC fluorescence, no detergent. Potency, µM, without a hit: max response, negative = inhibition, hits mostly inhibitors. actives 2.3% (n = 200,000);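 also: potency is read from the fitted curve at half-maximal effect; plate controls were enzyme without inhibitor for no effect and buffer without enzyme for full effect; nearly all actives have a fitted effect of over 40% in size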
# Target sequence (P25779 123-467 limits assumed): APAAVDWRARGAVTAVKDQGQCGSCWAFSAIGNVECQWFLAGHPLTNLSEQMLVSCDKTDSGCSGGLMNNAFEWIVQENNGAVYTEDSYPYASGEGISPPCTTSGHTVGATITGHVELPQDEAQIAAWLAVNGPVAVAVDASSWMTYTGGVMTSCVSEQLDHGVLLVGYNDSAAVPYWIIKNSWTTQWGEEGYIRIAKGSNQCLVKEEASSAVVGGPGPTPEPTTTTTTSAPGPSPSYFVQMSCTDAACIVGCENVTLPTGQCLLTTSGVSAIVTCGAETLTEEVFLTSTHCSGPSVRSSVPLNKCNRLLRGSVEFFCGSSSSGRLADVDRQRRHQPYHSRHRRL
#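 Purified cruzain at 1.5 nM, pre-incubated 15 min with compound at room temperature in 100 mM sodium acetate pH 5.5, 5 mM DTT, 0.00005% Triton X-100. Reaction started with 2 uM Z-FR-AMC; AMC fluorescence increase over 60 s gives rate.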
# Cruzain Triton – inhibitors of Trypanosoma cruzi cruzain with detergent. purified cruzain, Z-FR-AMC fluorescence, 0.01% Triton. Potency, µM, for inactives: max response, negative = inhibition, hits mostly inhibitors. actives 0.43% (n = 200,000);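 also: potency is read from the fitted curve at half-maximal effect; plate controls were neutral wells for no effect and buffer without enzyme for full effect; nearly all actives have a fitted effect of over 40% in size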
#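 Cruzain (1.5 nM) preincubated 15 min at RT with compound in 100 mM sodium acetate pH 5.5, 5 mM DTT, 0.01% Triton X-100. Reaction started with 2 uM Z-FR-AMC; AMC fluorescence (ex 360/em 450 nm) change over 60 s gave rate.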
# NS1 inh – blocks influenza NS1 protein function; Potency, µM (top dose mostly 46.1 µM), for the others: top-dose activity, positive = more growth; actives 0.4% (n = 270,000); AID 2326; calls by dose curve; also: potency is read from the fitted curve at half-maximal effect; actives are rising curves; nearly all actives have a fitted effect of over 50% in size
#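 In this qHTS, NS1 from influenza A is expressed in budding yeast, where it slows growth. Cells are switched from glucose to 2% galactose medium (pH 6.0, -URA), treated with compound, and growth recovery is read at OD600.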
# NS1 inh valid – influenza NS1 function inhibition validation. shares compounds with NS1 inh. influenza NS1 function cell assay, 15-point titration. activity change, negative = inhibition, % at 32.9 µM. 1,400 tested, under 10 active. AID 492980; calls by dose curve; also: 0% is about no effect
# Flu PR8 replic – influenza NS1 inhibitors: inhibition of influenza A/PR/8/34 replication; AID 504647; virus titer (log TCID50), log10 TCID50 at 5 µM; actives 30% (n = 95); shares compounds with NS1 inh; MDCK infected influenza A/PR/8/34, virus titer TCID50; stronger effect = lower value; call rule not given here
# * hit, by the source's call; ? = inconclusive; . = not tested or not shown. Many of the other results were omitted from the sample, so hits are more common in it than they were. Unless noted, calls follow the shape of the dose curve; as a rule, active = well fitted curve in the direction sought with a large enough effect; inconclusive = small, poorly fitted or top-dose-only effect, or another doubt; inactive = no such curve, though single readings can be large; an effect the other way counts as inactive or inconclusive.
SMILES,Cruzain inh noDet,Cruzain Triton,NS1 inh,NS1 inh valid,others
O=S(=O)(NCCc1ccc(Cl)cc1)c1ccc(N2CCCCS2(=O)=O)cc1,6.6%,-4.0%,.,.,
COc1nc(N(c2ccccc2)c2ccccc2)nc(-n2ccnc2)n1,-8.6%,-0.1%,-88.4%,.,
Cc1ccc(CN2CCc3nc(SCC(=O)Nc4cccc(C)c4C)[nH]c(=O)c3C2)cc1,-4.7%,-1.7%,.,.,
C=CCN1C(=O)CS/C1=C(\C#N)S(=O)(=O)c1ccc(C)cc1,-18.1%,0.1%,1.58µM*,33.6,
CC(=O)[C@@]1(N=Nc2ccc(S(N)(=O)=O)cc2)CCOC1=O,0.9%,2.0%,4.1%,.,
COc1cc(O)c2c(=O)cc(-c3ccc(OC)c(-c4c(O)cc(O)c5c(=O)cc(-c6ccc(O)cc6)oc45)c3)oc2c1,?,-12.1%,.,.,
O=C(NCc1cccs1)C1CCCN1C(=O)Nc1ccccc1Cl (configuration not stated),.,.,?,3.6,Flu PR8 replic=8.5
Cc1nn(Cc2ccccc2Cl)c(Cl)c1C(=O)OCC(=O)NC(=O)NC1CCCCC1,-3.9%,-9.4%,22.4µM*,-29.1,
C[C@H](N=C(NC#N)Nc1ccncc1)C(C)(C)C,10.2%,6.0%,.,.,
COc1cccc(NS(=O)(=O)c2ccc3[nH]cc(C(=O)NCCC(C)C)c(=O)c3c2)c1,4.2%,-3.7%,4.47µM*,-6.3,
COc1ccccc1NC(=O)NCC1(N(C)C)CCCCC1,.,.,?,-22.6,
CN1C(C(=O)c2ccccc2)=C(N)c2ccccc2S1(=O)=O,.,.,-35.9%,.,
CC(C)C[C@@H](CC(=O)N[C@@H](CCC(=O)O)CC(=O)O)NC(=O)[C@@H]1CNCC[C@H]1NC(=O)C[C@H](CCCN)NC(=O)C[C@H](Cc1c[nH]c2ccccc12)NC(=O)[C@@H]1CCCC[C@H]1N,-10.4%,-3.5%,.,.,
Cc1ccc(S(=O)(=O)Nc2ccccc2C(N)=O)cc1,-0.3%,1.8%,4.1%,.,
Cc1ccc(-c2nnc(NCc3nc4ccccc4[nH]3)c3ccccc23)cc1S(=O)(=O)N(C)C,-23.8%,-15.1%,5.62µM*,9.7,Flu PR8 replic=7.5*
COCCCNC(=O)CCc1c(C)nc2nc(-c3cc(OC)cc(OC)c3)nn2c1C,?,1.0%,.,.,
COc1ccc(OC)c(-c2csc(NC(=O)Cc3ccccc3)n2)c1,.,.,0.9%,.,
O=C(COC(=O)c1ccc[nH]c1=O)Nc1ccc(S(=O)(=O)N2CCCC2)cc1,.,.,11.2µM*,3.0,Flu PR8 replic=7.66
CC(C)Nc1ccc(C(CC(N)=O)NC(=O)c2ccc(Br)cc2)cc1[N+](=O)[O-] (configuration not stated),.,.,1.7%,.,
C=CCOC(=O)C1(C(NC(=O)OC)c2ccccc2)C(=O)Cc2ccccc21 (configuration not stated),-11.8%,4.0%,.,.,
CCN(CC)c1nc2c3c(nc4c(c3c1C#N)CC(=O)N4c1ccc(Cl)cc1)NC(C)=N2,15.2%,-5.7%,14.1µM*,28.8,
CCN(CCO)c1ncnc2c1sc1nc(C(C)C)c3c(c12)CC(C)(C)OC3,?,-0.9%,23.5%,.,
CCC(=O)N1CCc2cc(S(=O)(=O)NC(Cc3ccccc3)C(=O)NCc3ccc(F)cc3)ccc21 (configuration not stated),-8.8%,-1.5%,.,.,
NCCC[C@@H](N)C(=O)O,19.4%,0.1%,0.0%,.,
CCc1ccc2[nH]c(=O)c(C3C(C#N)=C(N)Oc4c3ccc3cccnc43)cc2c1 (configuration not stated),3.3%,-2.5%,-75.9%,.,
SMILES,Cruzain inh noDet,Cruzain Triton,NS1 inh,NS1 inh valid,others
COc1ccc(C(=O)c2sc3nc(-c4ccccc4)ccc3c2N)cc1,?,-4.3%,-7.3%,.,
CCOc1ccc(NC(=O)c2c(NC(=O)CNCCN3CCOCC3)sc3c2CCC3)cc1,.,.,2.82µM*,-17.5,
NC(=Nc1ccccc1)NC(=O)c1nc(Cl)c(N)nc1N,?,-12.2%,-10.1%,.,
O=C(N/N=C/C=C/c1ccccc1[N+](=O)[O-])c1cc(-c2ccccc2)n[nH]1,25.1µM*,-18.4%,2.24µM*,9.8,
CCCCCCc1nc2ccccc2c(=O)n1NC(=O)c1c(O)c2c(n(CC(C)C)c1=O)CCCC2,?,-7.6%,0.398µM*,-15.4,
COC(=O)c1ccc(Sc2ccccc2NS(=O)(=O)c2ccc(C)cc2)nc1,?,-0.2%,?,?,
CCOCCc1nn2c(=O)cc(COC(=O)c3ccc(NC(=O)c4cccs4)cc3)nc2s1,7.2%,-2.3%,.,.,
COc1ccc(S(=O)(=O)N2CCC(N3CCCCC3)CC2)cc1,-4.5%,7.0%,1.12µM*,11.3,
CC1=C(C(=O)Nc2ccc(C)cc2C)C(c2ccccc2C)n2ncnc2N1 (configuration not stated),-11.2%,-0.6%,.,.,
CC(CNC(=O)Cn1ccc2cc(S(=O)(=O)N3CCCCC3)ccc21)c1ccccc1 (configuration not stated),-20.3%,-6.6%,.,.,
O=C(Cn1cc(/C=N/NC(=O)c2ccccc2Br)c2ccccc21)Nc1ccc(F)cc1,-2.4%,-5.2%,10.8%,.,
CC(Nc1nc(-c2cccc(Br)c2)cs1)c1nc2cc(Cl)c(N3CCCCC3)cc2n1CCOCCO (configuration not stated),.,.,10µM*,-8.8,
CCCCSCCCNC(=O)CN1C(=O)COc2ccc(S(=O)(=O)N3CCC(C)CC3)cc21,-1.2%,-2.5%,.,.,
Cc1nn(-c2ccccc2)c(N2CCCC2)c1/C=N/NC(=S)Nc1ccccc1C(F)(F)F,?,-6.8%,12.1%,.,
O=C(COC(=O)c1c2c(nc3ccccc13)CCCCC2)NCc1ccc2c(c1)OCO2,-18.1%,-2.8%,-33.3%,.,
Cc1ccc(C(=O)N/C(=C\c2ccc(-c3ccc(Br)cc3)o2)C(=O)NC2CCS(=O)(=O)C2)cc1 (configuration not stated),?,-1.5%,?,3.1,
Cc1ccccc1Cn1nnc2c(=O)[nH]c(C3CCN(C(=O)c4ccccc4)CC3)nc21,5.8%,-2.0%,.,.,
CCN(CC)c1nc(C#N)cc(-c2ccc(OC)cc2)n1,-14.2%,-13.6%,-5.9%,.,
COc1ccc2cc(/C=N/NC(=O)c3ccc(CN(c4cccc(Cl)c4Cl)S(C)(=O)=O)cc3)c(Cl)nc2c1,25.1µM*,-11.8%,12.6µM*,?,
CCC(C(=O)Nc1cc(C)ccc1C)n1c(=O)c(C(F)(F)F)nc2ccccc21 (configuration not stated),-1.4%,0.3%,.,.,
CC(=O)c1ccc(Nc2ccc3cc(S(=O)(=O)N4CCCC4)ccc3n2)cc1,-13.6%,-9.5%,.,.,
COc1ccc(CNC(=S)N/N=C/c2ccc(OC)c(OC)c2)cc1,10.3%,-5.9%,4.2%,.,
CCOC(=O)C1CCN(c2nc3c(S(=O)(=O)c4ccc(Br)cc4)nnn3c3ccsc23)CC1,1.1%,-3.3%,.,.,
C=CCN1CC[C@]23c4c5ccc(O)c4OC2C(=O)CC[C@@]3(O)C1C5 (some centres not stated),.,.,12.6µM*,-16.8,
Cc1cnc(C(=O)OCC(=O)NC(=O)NC(C)C)cn1,1.1%,0.0%,1.41µM*,-3.3,
O=C(CSc1nc(C2CC2)nc2sc3c(c12)CCCC3)NCc1ccco1,-28.5%,1.4%,1.3%,.,
CCCCCn1c(CNC(=O)c2cccs2)nc2ccccc21,16.5%,-5.2%,-7.5%,.,
